Reference: PubChem BioAssay (EPA / NIEHS)
Active and inactive are the calls of the source. How the source made its calls: active means hit-call score of the fitted dose curve at least 0.9, where 1 is the maximum; inactive means score below 0.9.

What was measured:
[1] = ATG_CRE_CIS: Attagene CIS-FACTORIAL HepG2 Assay for human cAMP Responsive Element (CRE) binding protein 3 (AID 2282926); conditions: HepG2 CRE cis-reporter, Attagene multiplexed mRNA; actives raise or lower the signal
Outline: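 HepG2 cells transiently transfected with a multiplexed reporter library (CRE-driven unit among them) were dosed for 24 h. Reporter mRNA was quantified by RT-PCR, fluorescent labelling, HpaI digestion and capillary electrophoresis, with bidirectional fitting against DMSO baseline.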

[2] = ATG_CMV_CIS: Attagene CIS-FACTORIAL HepG2 Assay for human CMV (Internal Marker) (AID 2282928); conditions: HepG2 CMV promoter reporter, transcription factor profiling; actives raise or lower the signal;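 further: endpoint acts as a background internal control marker rather than a target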
Outline: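 Endogenous transcription factor activity read in HepG2 via transfected cis-promoter reporter units. After 24 h dosing, reporter mRNA measured by RT-PCR/capillary electrophoresis; gain or loss of signal fit relative to DMSO.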

[3] = ATG_DR4_LXR_CIS: Attagene CIS-FACTORIAL HepG2 Assay for human Liver X Receptor (LXR), DR4 submotif (AID 2282929); conditions: HepG2 Attagene DR4 cis-reporter, mRNA transcription; actives raise or lower the signal
Outline: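 HepG2, transient MRTU transfection, cis-element (DR4) promoter; 24 h compound exposure; total RNA → oligo(dT) RT → PCR → 6-FAM primer extension → HpaI cut → CE. Gain/loss vs DMSO, bidirectional fit.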

[4] = ATG_AP_1_CIS: Attagene CIS-FACTORIAL HepG2 Assay for human Activator Protein 1 (AP-1) (AID 2282931); conditions: HepG2 Attagene cis-factorial AP-1 reporter mRNA; actives raise or lower the signal
Outline: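 Transient MRTU transfection of HepG2 → 24 h chemical treatment → RNA isolation, RT-PCR, 6-FAM labelling, HpaI digest → capillary electrophoresis. Fit: bidirectional, DMSO negative control.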

[5] = ATG_AP_2_CIS: Attagene CIS-FACTORIAL HepG2 Assay for human Activator Protein 2 (AP-2) (AID 2282932); conditions: HepG2 AP-2 cis-reporter, Attagene transcription factor profiling; actives raise or lower the signal
Outline: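 Bidirectional curve fitting against DMSO was applied to reporter mRNA signals from HepG2 cells 24 h after dosing. Cis-promoter reporter units, transiently transfected, were read by RT-PCR plus capillary electrophoresis.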

[6] = ATG_BRE_CIS: Attagene CIS-FACTORIAL HepG2 Assay for human Bone Morphogenetic Protein (BMP) Response Element (BRE) (AID 2282933); conditions: HepG2 BMP response element reporter, Attagene transcription factor profiling; actives raise or lower the signal
Outline: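 HepG2 cells transiently transfected with multiplexed cis-element reporter units were dosed with chemical for 24 h. Reporter mRNA was measured by RT-PCR with fluorescent labelling, HpaI digestion and capillary electrophoresis; bidirectional fitting relative to DMSO.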

[7] = ATG_E_Box_CIS: Attagene CIS-FACTORIAL HepG2 Assay for human Enhancer Box (E-box) (AID 2282936); conditions: HepG2 E-box cis-reporter transcription, actives raise or lower the signal
Outline: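 Multiplexed CIS reporter system in transiently transfected HepG2 cells measures native transcription factor activity. Reporter RNA after 24 h exposure is profiled by RT-PCR-capillary electrophoresis.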

[8] = ATG_M_61_CIS: Attagene CIS-FACTORIAL HepG2 Assay for M61 Transcription Factor (Internal Marker) (AID 2282937); conditions: HepG2 Attagene CIS-FACTORIAL M61 internal marker reporter; actives raise or lower the signal
Outline: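 Human liver HepG2, transient MRTU transfection (cis promoter elements), 24 h compound. Total RNA → oligo(dT) RT → PCR → FAM label → HpaI → CE. Internal background marker; bidirectional fitting, DMSO = baseline.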

[9] = ATG_EGR_CIS: Attagene CIS-FACTORIAL HepG2 Assay for human Early Growth Response 1 (EGR1) (AID 2282938); conditions: HepG2 Attagene CIS-FACTORIAL EGR reporter mRNA; actives raise or lower the signal
Outline: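 Transient transfection of human HepG2 with multiple cis-regulated reporter units, chemical exposure 24 h, total RNA isolated. Reverse transcription, PCR, fluorescent labelling and capillary electrophoresis quantify reporter transcripts; activity fitted bidirectionally against DMSO.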

[10] = ATG_M_19_CIS: Attagene CIS-FACTORIAL HepG2 Assay for M19 Transcription Factor (Internal Marker) (AID 2282939); conditions: HepG2 Attagene CIS-FACTORIAL M19 internal marker reporter; actives raise or lower the signal
Outline: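 HepG2 cells transiently transfected with cis-regulated multiple reporter transcription units were dosed for 24 h; reporter mRNA was quantified by RT-PCR, 6-FAM primer-extension labelling, HpaI digestion and capillary electrophoresis, with bidirectional fitting against DMSO baseline.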

[11] = ATG_Ets_CIS: Attagene CIS-FACTORIAL HepG2 Assay for human Erythroblast Transformation Specific (ETS) (AID 2282941); conditions: HepG2 ETS cis-reporter transcription, actives raise or lower the signal
Outline: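 Steps: transfect HepG2 with multiple reporter units; treat compound 24 h; isolate RNA, DNase-treat, reverse-transcribe; PCR-amplify, label with 6-FAM, digest with HpaI; separate by capillary electrophoresis. Activity fitted both directions versus DMSO.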

[12] = ATG_FoxO_CIS: Attagene CIS-FACTORIAL HepG2 Assay for human Forkhead box O (FoxO) (AID 2282943); conditions: HepG2 Attagene cis-reporter, FoxO element, mRNA; actives raise or lower the signal
Outline: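 Values reflect reporter mRNA induction or loss in HepG2 cells 24 h post-dosing, fitted bidirectionally with DMSO as negative control and baseline. Detection used RT-PCR and fluorescence capillary electrophoresis.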

[13] = ATG_ISRE_CIS: Attagene CIS-FACTORIAL HepG2 Assay for human Interferon Regulatory Factor 1 (IRF1) binding to an Interferon-Stimulated Response Element (ISRE) (AID 2282948); conditions: HepG2 ISRE cis-reporter (Attagene), mRNA transcription readout; actives raise or lower the signal
Outline: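 Transfected HepG2 (multiple reporter transcription units, cis elements) dosed 24 h. RNA → oligo(dT) RT → PCR → 6-FAM primer extension → HpaI → CE. DMSO = negative control/baseline.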

[14] = ATG_M_06_CIS: Attagene CIS-FACTORIAL HepG2 Assay for M06 Transcription Factor (Internal Marker) (AID 2282950); conditions: HepG2 Attagene CIS-FACTORIAL M06 internal marker reporter; actives raise or lower the signal
Outline: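 HepG2 cells transiently transfected with cis-regulated multiple reporter transcription units were exposed to chemical for 24 h; reporter mRNA was quantified by RT-PCR, 6-FAM primer labelling, HpaI digestion and capillary electrophoresis, fitted bidirectionally against DMSO.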

[15] = molecular target: Paired box protein Pax-6 (Homo sapiens) (UniProt P26367); assay: ATG_Pax6_CIS: Attagene CIS-FACTORIAL HepG2 Assay for human Paired Box 6 (PAX6) (AID 2282956); conditions: HepG2 CIS-FACTORIAL PAX6 reporter transcription, RNA readout; actives raise or lower the signal
Chain of Paired box protein Pax-6 (Homo sapiens) (P26367 whole entry, looked up): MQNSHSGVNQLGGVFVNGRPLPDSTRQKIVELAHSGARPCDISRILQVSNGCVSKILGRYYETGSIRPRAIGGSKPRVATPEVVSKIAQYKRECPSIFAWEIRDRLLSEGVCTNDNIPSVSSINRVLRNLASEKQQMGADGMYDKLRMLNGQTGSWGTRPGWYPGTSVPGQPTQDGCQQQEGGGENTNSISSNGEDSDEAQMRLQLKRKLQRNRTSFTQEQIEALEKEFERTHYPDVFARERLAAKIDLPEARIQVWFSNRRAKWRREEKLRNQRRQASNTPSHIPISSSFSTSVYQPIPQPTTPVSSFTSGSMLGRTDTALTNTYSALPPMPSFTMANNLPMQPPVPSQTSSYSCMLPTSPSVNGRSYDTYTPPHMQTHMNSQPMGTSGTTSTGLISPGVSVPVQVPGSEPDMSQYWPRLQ
Outline: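 Transient MRTU transfection of HepG2 → compound exposure 24 h → TriZol RNA, oligo(dT) RT → PCR, 6-FAM primer extension, HpaI cut → capillary electrophoresis; activity fitted both directions against DMSO.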

[16] = ATG_SREBP_CIS: Attagene CIS-FACTORIAL HepG2 Assay for human Sterol Regulatory Element Binding (SREBP) (AID 2282962); conditions: HepG2 Attagene cis-factorial SREBP reporter, mRNA; actives raise or lower the signal
Outline: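 Transfected HepG2 (cis-regulated reporter library, endogenous TFs) → compound 24 h → total RNA → oligo(dT) RT → reporter-specific PCR → FAM primer extension, HpaI cut → CE fluorescence. Fit bidirectional vs DMSO.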

[17] = ATG_TA_CIS: Attagene CIS-FACTORIAL HepG2 Assay for human TA Basal Promoter (AID 2282964); conditions: HepG2 Attagene CIS-factorial TA basal promoter reporter; actives raise or lower the signal
Outline: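 HepG2 cells transiently transfected with multiplexed cis-promoter reporter units, dosed 24 h. Reporter mRNA measured by RT-PCR, 6-FAM labelling, HpaI digestion and capillary electrophoresis; bidirectional fit versus DMSO baseline, serving as background control.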

[18] = ATG_TCF_b_cat_CIS: Attagene CIS-FACTORIAL HepG2 Assay for human T-Cell-Factor with beta-catenin (TCF/b-cat) (AID 2282965); conditions: HepG2 TCF/beta-catenin cis-reporter transcription, actives raise or lower the signal
Outline: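 Using capillary electrophoresis as the read-out, labelled reporter cDNA fragments from transiently transfected HepG2 were sized and quantified. Exposure lasted 24 hours; activity in either direction was referenced to DMSO.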

[19] = ATG_TGFb_CIS: Attagene CIS-FACTORIAL HepG2 Assay for human Transforming Growth Factor (TGF) (AID 2282967); conditions: HepG2 Attagene CIS TGFb reporter, mRNA transcription; actives raise or lower the signal
Outline: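 HepG2 cells transiently transfected with cis-promoter-driven multiplexed reporter units; 24 h compound exposure. Reporter mRNA measured by RT-PCR, 6-FAM labeling, HpaI digestion and capillary electrophoresis; bidirectional fit versus DMSO baseline.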

[20] = ATG_Oct_MLP_CIS: Attagene CIS-FACTORIAL HepG2 Assay for human Octamer-Binding Transcription Factor (Oct) (AID 2282993); conditions: HepG2 Attagene cis-factorial Oct reporter, mRNA; actives raise or lower the signal
Outline: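 HepG2 cells transiently transfected with cis-promoter-driven multiplexed reporter transcription units, dosed for 24 h. Reporter mRNA quantified by RT-PCR, fluorescent labelling, HpaI digestion and capillary electrophoresis; bidirectional fits versus DMSO baseline.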

Measured: AC50

CCCCn1cc[n+](C)c1
inactive: all assays above

O=C(O)/C=C\C(=O)O
inactive: all assays above

CC(C)(Oc1ccc(Cl)cc1)C(=O)O
inactive: all assays above

NCc1ccccc1
inactive: all assays above

O=S(=O)(O)c1cccc2ccccc12
inactive: all assays above

C=C(C)C(=O)OCC1CCCO1 (stereo not given)
inactive: all assays above

CC1=C(CC=O)C(C)(C)CCC1
inactive: all assays above

N#CCN(CC#N)CCN(CC#N)CC#N
inactive: all assays above

CCCN[C@H]1CCc2nc(N)sc2C1
inactive: all assays above

Cc1ccccc1S(=O)(=O)O
inactive: all assays above

CCCCCCCCCCCCCC
inactive: all assays above

OCCN(CCO)c1cccc(Cl)c1
inactive: all assays above

OCCc1ccccn1
inactive: all assays above

CCC(C)C1N=C(C)C(C)S1 (stereo not given)
inactive: all assays above

CCO[Si](CCCN)(OCC)OCC
inactive: all assays above

CCC(C)(CCC(C)C)C(=O)O (stereo not given)
inactive: all assays above

Cc1cccnc1
active: [4] 58 µM | [6] 167 µM | [11] 165 µM | [13] 164 µM
inactive: all other assays above

CC/C=C/CCO
inactive: all assays above

CCC(C)=NO
inactive: all assays above

CCC(C)NC(N)=O (stereo not given)
inactive: all assays above

CC[N+](CC)(CC(=O)Nc1c(C)cccc1C)Cc1ccccc1 (tested in a mixture with another compound)
inactive: all assays above

Brc1ccc(Oc2ccc(Br)cc2)cc1
active: [2] 40.4 µM | [4] 56.5 µM | [6] 86.9 µM | [19] 100 µM
inactive: all other assays above

CC(O)(P(=O)(O)O)P(=O)(O)O
inactive: all assays above

OCCOCCOCCOCCOCCO
inactive: all assays above

CC(C)CC(=O)CC(C)C
inactive: all assays above

O=C(O)c1ccccc1C(=O)O
inactive: all assays above

CCCCCCCCCCCCCCCCCC[N+](C)(C)C
active: [1] 44.4 µM | [3] 6.61 µM | [5] 38.6 µM | [7] 6.9 µM | [11] 16.7 µM | [12] 42 µM | [15] 5.86 µM | [16] 6.46 µM | [18] 16.5 µM | [19] 6.12 µM | [20] 6.14 µM
inactive: [2] | [4] | [6] | [8] | [9] | [10] | [13] | [14] | [17]
